Data on 20 compounds can be found in PubChem BioAssay (NCI).

Experiment [1] can be described thus: NCI Yeast Anticancer Drug Screen. Data for the rad50 strain (AID 155).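 Also: 0% = growth of vehicle-only cultures of the same strain.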 Particulars: S. cerevisiae rad50 strain growth inhibition; at 50.0 µM; hits give high values. The method, boiled down:
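Growth of the mutant yeast was measured after compound exposure and referenced to vehicle-treated cultures.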

Experiment [2] can be described thus: NCI Yeast Anticancer Drug Screen. Data for the mec2-1 strain (AID 157). The settings on record: S. cerevisiae mec2-1 strain, at 50.0 µM, hits give high values. In a few lines: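 Using mec2-1 yeast: add compound, measure growth, express inhibition versus vehicle-treated cultures.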
Experiment [3] is described as follows: NCI Yeast Anticancer Drug Screen. Data for the sgs1 mgt1 strain (AID 161).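 Also: 0% = growth of cultures given vehicle only.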 The settings on record: S. cerevisiae sgs1 mgt1 strain, at 50.0 µM, hits give high values. In a few lines:
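This yeast growth screen uses a strain with defined DNA-repair lesions; compound-treated growth is compared with vehicle-treated growth.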

Experiment [4] is described as follows: NCI Yeast Anticancer Drug Screen. Data for the cln2 rad14 strain (AID 165).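 Also: 0% = growth equal to vehicle treated cultures.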 The settings on record: S. cerevisiae cln2 rad14 strain, at 50.0 µM, hits give high values. In a few lines: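 Yeast strain cln2 rad14, bearing defects in cell cycle control and DNA repair, serves as the test system; values reflect growth inhibition compared with vehicle.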
Experiment [5] in a line: NCI Yeast Anticancer Drug Screen. Data for the bub3 strain (AID 167). Particulars: S. cerevisiae bub3 mutant strain, at 50.0 µM, hits give high values. The method, boiled down: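 Whole-cell yeast assay. The mutant strain was incubated with compounds, and growth inhibition was determined by comparison with vehicle-treated cells.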
A short description of experiment [6]: NCI Yeast Anticancer Drug Screen. Data for the mlh1 rad18 strain (AID 175). The settings on record: S. cerevisiae mlh1 rad18 strain growth inhibition; at 50.0 µM; hits give high values. In a few lines: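 Steps: expose repair-defective yeast to compound; measure growth; express inhibition against vehicle-treated controls.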

Values joined by “and” are separate entries in the source; they are usually repeats but may differ in a detail not shown here. Equal values may be shown once. About 79,000 compounds went through this panel and 15% of them were active in at least one assay; those are over-represented in the sample as a whole. Unmarked numbers belong to inactive results. Active and inactive are the calls of the source. Rule as the data show it: active = growth inhibition above about 70%; inactive = the rest.

On to `C/C=C/C(C)C1(CC)C(=O)NC(=S)NC1=O` (stereo not given), for which the growth inhibition is 8.8% in experiment [1]; 9.65% in experiment [2]; 9% in experiment [3]; 10.6% in experiment [4]; -11.3% in experiment [5]; -13.1% in experiment [6].

Regarding `O=C(NCP(=O)(O)O)c1cccnc1`, the growth inhibition in experiment [1] is -10.7% and -6.8%; in experiment [2] it was -29.5% and -10.8%; in experiment [3], -4.9% and 6.8%; in experiment [4], -37.6% and -25.1%; in experiment [5], -32.8% and -6.75%; in experiment [6] it was 2.85% and -10.2%.

As for `O=NNc1ncccn1`, the growth inhibition in experiment [1] was -20.2%; in experiment [2], -11.7%; in experiment [3], 3.7%; in experiment [4] it was 4.3%; in experiment [5] it was -0.2%; in experiment [6] it was -23%.

In the case of `CC(C)[C@H](C)/C=C/[C@@H](C)C1CC[C@H]2[C@@]34C=C[C@]5(C[C@@H](O)CC[C@]5(C)[C@H]3CC[C@]12C)OO4` (stereo not given in full), the growth inhibition in experiment [1] was 11.8%; in experiment [2], 19%; in experiment [3] it was -13.2%; in experiment [4], 2.15%; in experiment [5], -20.4%; in experiment [6], -31.6%.

For `CCN(CCCl)c1cc(CN(C)C)cc(NC(=O)c2ccc(C(=O)Nc3ccccc3)cc2)c1`, the growth inhibition in experiment [1] is 0.7%; in experiment [2], -18.4%; in experiment [3] it was 5%; in experiment [4] it was 26.2%; in experiment [5] it was 23.9%; in experiment [6], 12.4%.

On to `NNC(=O)Nc1nn[nH]n1`, for which the growth inhibition is 1.75% and -6.75% in experiment [1]; 8.2% and 8.5% in experiment [2]; 10.2% and -6.75% in experiment [3]; -19.4% and 6% in experiment [4]; -15% and 12.6% in experiment [5]; 7.95% and -3.6% in experiment [6].

In the case of `CCN1C(=O)C(=C/C=C/c2ccc(OC)cc2)C(=O)N(CC)C1=S`, the growth inhibition in experiment [1] is 37.4%; in experiment [2], 10.8%; in experiment [3], 46.4%; in experiment [4], 11.8%; in experiment [5] it was 13.8%; in experiment [6], 36.7%.

For the compound `O=C(O)c1ccccc1O.[Cu]`, the growth inhibition was -31.2% in experiment [1]; -32.5% in experiment [2]; -36.8% in experiment [3]; -3.85% in experiment [4]; -19.1% in experiment [5]; -8.65% in experiment [6].

Consider `CC(OC(N)=O)C(F)(F)C(F)F` (stereo not given), for which the growth inhibition is -26.6% in experiment [1]; -9.15% in experiment [2]; 1.35% in experiment [3]; -39.2% in experiment [4]; -12.8% in experiment [5]; -1.85% in experiment [6].

For the compound `C=CCCOC(=O)CO[N+](=O)[O-]`, the growth inhibition in experiment [1] is 6.8%; in experiment [2], -0.7%; in experiment [3], 5.35%; in experiment [4], 8.8%; in experiment [5], -4.25%; in experiment [6] it was 4.1%.

For the compound `O=C(O)CN(CCN(CC(=O)O)CC(=O)O)CC(=O)O.[Cl][Pd][Cl]`, the growth inhibition in experiment [1] is 41.7%; in experiment [2] it was 51.5%; in experiment [3], 48.2%; in experiment [4], 21.7%; in experiment [5], 44.6%; in experiment [6], 62%.

On to `COc1cc(C(=O)OC(C)CC2(c3ccccc3)C(=O)NC(=O)NC2=O)cc(OC)c1OC` (stereo not given), for which the growth inhibition was 2.75% in experiment [1]; -3.4% in experiment [2]; 24.1% in experiment [3]; 1.75% in experiment [4]; 3.05% in experiment [5]; -6.8% in experiment [6].

With `CC(=O)Nc1ccc(C(=O)O)cc1`, the growth inhibition in experiment [1] was 5.05%; in experiment [2] it was -1%; in experiment [3], 0.1%; in experiment [4] it was 33%; in experiment [5] it was 0.15%; in experiment [6], 1.8%.

On to `CCC[CH2][Sn]1([CH2]CCC)[O]C(=O)CN=C(C)c2ccccc2[O]1`, for which the growth inhibition is 0.1% in experiment [1]; 9.85% in experiment [2]; 4% in experiment [3]; 45.5% in experiment [4]; 9.8% in experiment [5]; 3.45% in experiment [6].

Regarding `NC(=S)c1cc(N(CCCl)CCCl)c([N+](=O)[O-])cc1[N+](=O)[O-]`, the growth inhibition in experiment [1] is 22.4%; in experiment [2], -0.25%; in experiment [3] it was 8.85%; in experiment [4], 8.85%; in experiment [5], -11.6%; in experiment [6], -22.5%.

Regarding `COP(=O)(NC12CC3CC(CC(C3)C1)C2)OC`, the growth inhibition in experiment [1] was -4.75%; in experiment [2], 5.45%; in experiment [3] it was -13.4%; in experiment [4], 15.7%; in experiment [5], -1.1%; in experiment [6], -16.7%.

For `CC1=CC(=O)CC2(C)CCC(C(C)CC(=O)CC(C)C)CC12OO` (stereo not given), the growth inhibition in experiment [1] is 89.4% (active) and 88.8% (active); in experiment [2], 92.3% (active) and 92% (active); in experiment [3] it was 91.6% (active) and 91.4% (active); in experiment [4], 91.8% (active) and 91.7% (active); in experiment [5] it was 89.4% (active); in experiment [6], 91.3% (active) and 89.5% (active).

In the case of `Nc1ncnc2c1ncn2C1OC(CO)C2NP(=O)(N(CCCl)CCCl)OC21` (stereo not given), the growth inhibition in experiment [1] was 6.1% and 16.9%; in experiment [2], -6.2% and 1.7%; in experiment [3], -22.1% and -19.3%; in experiment [4] it was -8.1% and 5.15%; in experiment [5], -6.15% and -15.6%; in experiment [6], -38% and -8.55%.

With `O=C1C2CCC(C2)[CH]1[Hg][Cl]` (stereo not given), the growth inhibition in experiment [1] is 99.4% (active); in experiment [2], 99.7% (active); in experiment [3], 99.5% (active); in experiment [4] it was 99% (active); in experiment [5], 99.3% (active); in experiment [6], 99.5% (active).

`O=[N+]([O-])c1c(F)cc(F)c([N+](=O)[O-])c1F`: the growth inhibition in experiment [1] was -29.5%; in experiment [2] it was -6.15%; in experiment [3], -11.6%; in experiment [4] it was -28.2%; in experiment [5] it was -4.75%; in experiment [6], 52.9%.
